Laboratory results from PubChem BioAssay (Tox21).
Inconclusive results are not listed. Active and inactive are the calls of the source. Unless noted, calls come from the whole dose curve; as a rule, active = well fitted curve in the direction sought with a large enough effect in the repeat runs; inconclusive = weak or mixed curves; inactive = no such curve, though single readings can be large; an effect the other way counts as inactive or inconclusive.

Legend:
[1] = qHTS assay to identify small molecule antagonists of the TGF-beta/Smad signaling pathway - cell viability counter screen (AID 1346824); note: nearly all actives have a fitted effect of over 50% in size
Summary of the method: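 SBE-bla HEK 293T cells were plated overnight at 37 C, then given compounds in DMSO plus TGF-beta1 (added as 0.25 ng/mL solution) for 5 hr. After the bla read, CellTiter-Glo was added to the same wells and luminescence read after 30 min at room temperature.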

[2] = qHTS assay to identify small molecule agonists of the TGF-beta/Smad signaling pathway - cell viability counter screen (AID 1346829); note: top concentration of the series differs between compounds; nearly all actives have a fitted effect of over 45% in size
Summary of the method: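 After overnight seating at 37 C and 5% CO2, reporter cells got compounds for 5 hr and FRET substrate for 2 hr; cell viability then came from CellTiter-Glo luminescence.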

[3] = qHTS assay to identify small molecule agonists of the TGF-beta/Smad signaling pathway (AID 1346859; active = well fitted activation curve with a large enough effect in the signal ratio in the repeat runs, not every such curve was filed as active; the % refers to the signal ratio; note: series mostly up to about 77 µM)
Summary of the method: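 SBE-bla HEK293T cells plated overnight, then compound exposure for 5 h at 37 C. Beta-lactamase reporter read with LiveBLAzer B/G FRET substrate after 2 h at room temperature, fluorescence at 405 nm excitation, 460/530 nm emission.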

[4] = target: Thyrotropin-releasing hormone receptor (Homo sapiens) (UniProt P34981); assay: qHTS assay to identify small molecule antagonists of the thyrotropin-releasing hormone receptor (TRHR) signaling pathway (AID 1346877; active = well fitted inhibition curve with a large enough effect in the repeat runs, not every such curve was filed as active; note: series mostly up to about 51 µM)
Chain of Thyrotropin-releasing hormone receptor (Homo sapiens) (P34981 whole entry, looked up): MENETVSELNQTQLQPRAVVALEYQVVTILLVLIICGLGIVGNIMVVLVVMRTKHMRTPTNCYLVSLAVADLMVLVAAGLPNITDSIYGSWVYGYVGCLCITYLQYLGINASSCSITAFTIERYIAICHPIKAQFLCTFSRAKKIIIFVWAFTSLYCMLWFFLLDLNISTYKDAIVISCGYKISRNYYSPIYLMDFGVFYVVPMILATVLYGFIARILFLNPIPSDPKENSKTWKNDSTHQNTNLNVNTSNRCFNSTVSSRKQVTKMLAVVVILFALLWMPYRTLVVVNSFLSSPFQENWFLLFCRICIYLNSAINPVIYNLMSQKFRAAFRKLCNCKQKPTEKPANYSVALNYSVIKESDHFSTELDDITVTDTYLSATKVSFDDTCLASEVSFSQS
Summary of the method: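 Intracellular calcium fluorescence, read kinetically every second over 3 min, reports TRH-evoked signalling in HEK293 cells carrying TRHR. Test compounds were added 5 min ahead of a 1 nM TRH challenge.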

[5] = target: Thyrotropin-releasing hormone receptor (Homo sapiens) (UniProt P34981); assay: qHTS assay to identify small molecule agonists of the thyrotropin-releasing hormone receptor (TRHR) signaling pathway (AID 1346891; calls by dose curve; note: series mostly up to about 58 µM)
Summary of the method: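 HEK293 cells expressing TRHR plated 18 h at 37 C/5% CO2, calcium dye-loaded 2 h at 37 C, then compound added (agonist mode); kinetic calcium fluorescence read 3 min at 1 s intervals; 15 concentrations in triplicate.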

[6] = Human pregnane X receptor (PXR) small molecule agonists, qHTS cell viability counter screen (AID 1346977); note: nearly all actives have a fitted effect of over 50% in size
Summary of the method: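 PXR-Luc HepG2 cells (2,000/well, 5% charcoal-stripped FBS) preincubated 5 hr, then exposed to compounds 24 hr at 37 C. Viability read in the same wells by CellTiter-Fluor fluorescence, reagent added at 23 hr, 1 hr incubation.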

[7] = Caspase-3/7 induction in HepG2 cells by small molecules, qHTS assay (AID 1346978); note: nearly all actives have a fitted effect of over 15% in size
Summary of the method: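 Wild-type HepG2 cells (2,000/well) were settled 5 h at 37 C, 5% CO2, then exposed to compounds in DMSO for 17 h. Caspase-3/7 activity was read by luminescence 30 min after adding Caspase-Glo 3/7 reagent at room temperature.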

[8] = Caspase-3/7 induction in CHO-K1 cells by small molecules, qHTS cell viability counter screen (AID 1346979); note: nearly all actives have a fitted effect of over 35% in size
Summary of the method: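 Wild-type CHO-K1 cells (1,500/well) treated with compound after 5 h plating; after 16 h at 37C, viability read as CellTiter-Fluor fluorescence following 1 h reagent incubation, in the same wells as the caspase read.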

[9] = Caspase-3/7 induction in CHO-K1 cells by small molecules, qHTS assay (AID 1346980); note: nearly all actives have a fitted effect of over 15% in size
Summary of the method: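 Wild-type cells were seeded at 1,500 per well and settled 5 hr at 37 C, 5% CO2, then exposed to DMSO-dissolved compounds for 17 hr. Caspase-Glo 3/7 reagent was added, and luminescence was read after 30min at room temperature.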

[10] = Caspase-3/7 induction in HepG2 cells by small molecules, qHTS cell viability counter screen (AID 1346981); note: series mostly up to about 92 µM; nearly all actives have a fitted effect of over 30% in size
Summary of the method: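 HepG2, WT, 2,000 cells/well; 5 hr pre-incubation 37 C/5% CO2; compound pin-transferred from DMSO; 16 hr exposure; CellTiter-Fluor, 1 hr; fluorescence read.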

[11] = target: Nuclear receptor subfamily 1 group I member 2 (Homo sapiens) (UniProt O75469); assay: Human pregnane X receptor (PXR) small molecule agonists, qHTS assay (AID 1346982); note: nearly all actives have a fitted effect of over 35% in size
Chain of Nuclear receptor subfamily 1 group I member 2 (Homo sapiens) (O75469 whole entry, looked up): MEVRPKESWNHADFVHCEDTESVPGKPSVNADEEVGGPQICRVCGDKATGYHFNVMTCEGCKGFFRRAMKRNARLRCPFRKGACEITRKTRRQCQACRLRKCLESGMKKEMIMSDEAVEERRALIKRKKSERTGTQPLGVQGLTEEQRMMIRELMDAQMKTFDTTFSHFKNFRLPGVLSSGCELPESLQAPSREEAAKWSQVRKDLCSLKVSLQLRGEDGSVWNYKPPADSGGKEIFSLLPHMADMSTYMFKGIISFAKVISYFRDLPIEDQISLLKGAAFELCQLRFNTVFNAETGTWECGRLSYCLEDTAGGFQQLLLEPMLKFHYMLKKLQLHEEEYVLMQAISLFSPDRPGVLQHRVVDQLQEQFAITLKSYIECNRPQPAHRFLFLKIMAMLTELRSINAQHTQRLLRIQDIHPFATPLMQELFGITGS
Summary of the method: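 Luciferase signal from ONE-Glo (30 min, room temperature) measured activation of hPXR-driven CYP3A4 reporter expression in PXR-Luc HepG2 cells treated with compounds for 24 hr at 37 C.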

[12] = target: Nuclear receptor subfamily 1 group I member 2 (Homo sapiens) (UniProt O75469); assay: CYP3A4 induction through human pregnane X receptor (PXR) by small molecules, qHTS assay (AID 1346984); note: nearly all actives have a fitted effect of over 40% in size
Summary of the method: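 Luminescence readout: luciferase signal after One-Glo (30 min, room temperature), following 3 h at 37C with 3uM final Luciferin-IPA P450 substrate. Cells were DPX-2 (HepG2, PXR/CYP3A4-luc co-transfected) dosed for 24 h.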

[13] = target: Nuclear receptor subfamily 1 group I member 2 (Homo sapiens) (UniProt O75469); assay: Human pregnane X receptor (PXR) activation by small molecules, qHTS assay (AID 1346985); note: nearly all actives have a fitted effect of over 40% in size
Summary of the method: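 DPX-2 cells (HepG2 co-transfected with a PXR response element and a CYP3A4-promoter luciferase construct) were seeded at 2,000 per well, rested 5 hr at 37C, then exposed to DMSO-dissolved compounds for 24 hr. Activation was read as luciferase luminescence.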

[14] = target: Cytochrome P450 2D6 (Homo sapiens) (UniProt P10635); assay: Cytochrome P450 Family 2 Subfamily D Member 6 (CYP2D6) small molecule antagonists: luciferase reporter qHTS assay (AID 1671196); note: series mostly up to about 120 µM; nearly all actives have a fitted effect of over 50% in size
Chain of Cytochrome P450 2D6 (Homo sapiens) (P10635 whole entry, looked up): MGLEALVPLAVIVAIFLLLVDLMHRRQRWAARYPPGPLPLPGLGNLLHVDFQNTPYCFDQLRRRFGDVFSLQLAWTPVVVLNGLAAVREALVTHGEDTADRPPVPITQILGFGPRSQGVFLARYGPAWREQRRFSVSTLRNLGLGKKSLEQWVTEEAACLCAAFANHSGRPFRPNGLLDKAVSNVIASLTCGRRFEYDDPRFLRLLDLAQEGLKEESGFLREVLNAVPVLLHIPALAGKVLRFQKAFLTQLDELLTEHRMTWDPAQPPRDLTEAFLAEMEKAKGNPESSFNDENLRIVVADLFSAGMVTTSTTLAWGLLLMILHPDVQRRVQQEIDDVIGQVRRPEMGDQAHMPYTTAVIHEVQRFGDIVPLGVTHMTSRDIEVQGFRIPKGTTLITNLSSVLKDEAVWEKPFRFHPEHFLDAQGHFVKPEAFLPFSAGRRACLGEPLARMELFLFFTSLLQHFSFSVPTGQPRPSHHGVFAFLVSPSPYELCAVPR
Summary of the method: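 Read-out is luminescence from luciferin formed by CYP2D6 turnover of a proluciferin substrate, recorded as relative luminescence units. Reactions ran 1 h at room temperature after NADPH regeneration solution was added.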

[15] = target: Cytochrome P450 2C19 (Homo sapiens) (UniProt P33261); assay: Cytochrome P450 Family 2 Subfamily C Member 19 (CYP2C19) small molecule antagonists: luciferase reporter qHTS assay (AID 1671197); note: series mostly up to about 120 µM; nearly all actives have a fitted effect of over 65% in size
Chain of Cytochrome P450 2C19 (Homo sapiens) (P33261 whole entry, looked up): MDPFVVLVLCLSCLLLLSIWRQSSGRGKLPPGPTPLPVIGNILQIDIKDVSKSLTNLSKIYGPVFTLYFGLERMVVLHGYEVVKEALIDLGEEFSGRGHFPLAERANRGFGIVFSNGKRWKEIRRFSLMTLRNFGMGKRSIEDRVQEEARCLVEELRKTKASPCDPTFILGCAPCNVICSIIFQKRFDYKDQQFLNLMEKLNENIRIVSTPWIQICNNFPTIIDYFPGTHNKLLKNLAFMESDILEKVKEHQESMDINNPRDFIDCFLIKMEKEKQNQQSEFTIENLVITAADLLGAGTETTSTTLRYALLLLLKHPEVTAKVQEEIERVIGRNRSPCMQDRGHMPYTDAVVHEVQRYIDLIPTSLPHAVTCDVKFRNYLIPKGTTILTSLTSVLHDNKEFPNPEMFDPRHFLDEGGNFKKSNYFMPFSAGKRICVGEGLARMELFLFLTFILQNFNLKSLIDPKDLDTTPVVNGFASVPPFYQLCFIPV
Summary of the method: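 Inhibition of CYP2C19 was scored from loss of luminescence in a P450-Glo proluciferin substrate assay, NADPH-started and run 1 h at 37C, with ketoconazole as positive control.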

[16] = target: Cytochrome P450 2C9 (Homo sapiens) (UniProt P11712); assay: Cytochrome P450 Family 2 Subfamily C Member 9 (CYP2C9) small molecule antagonists: luciferase reporter qHTS assay (AID 1671198); note: nearly all actives have a fitted effect of over 50% in size; note: potency is the fitted concentration of half-maximal effect; for activity change, negative = inhibition: series mostly up to about 120 µM
Chain of Cytochrome P450 2C9 (Homo sapiens) (P11712 whole entry, looked up): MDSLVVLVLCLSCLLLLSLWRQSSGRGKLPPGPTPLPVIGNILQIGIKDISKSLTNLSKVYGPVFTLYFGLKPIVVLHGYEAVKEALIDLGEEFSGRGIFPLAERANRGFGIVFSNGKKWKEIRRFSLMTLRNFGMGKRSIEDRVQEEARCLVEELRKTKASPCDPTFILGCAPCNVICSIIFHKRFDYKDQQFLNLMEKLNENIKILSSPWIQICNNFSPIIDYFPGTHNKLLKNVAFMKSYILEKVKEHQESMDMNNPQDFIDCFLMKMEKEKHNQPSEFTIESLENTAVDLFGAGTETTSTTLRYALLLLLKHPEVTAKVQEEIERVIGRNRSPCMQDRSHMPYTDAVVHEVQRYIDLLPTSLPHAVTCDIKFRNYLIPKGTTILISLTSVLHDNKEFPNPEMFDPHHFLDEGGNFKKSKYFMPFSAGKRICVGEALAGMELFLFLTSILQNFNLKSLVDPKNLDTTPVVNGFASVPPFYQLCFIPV
Summary of the method: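 CYP2C9 activity was measured with a P450-Glo proluciferin substrate. Enzyme–substrate mix was held with compound for 10 min at room temperature, then NADPH regeneration solution was added for 1 h at 37C. Luciferin product was read as luminescence.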

[17] = target: Cytochrome P450 1A2 (Homo sapiens) (UniProt P05177); assay: Cytochrome P450 Family 1 Subfamily A Member 2 (CYP1A2) small molecule antagonists: luciferase reporter qHTS assay (AID 1671199); note: nearly all actives have a fitted effect of over 50% in size; note: potency is the fitted concentration of half-maximal effect; for activity change, negative = inhibition: series mostly up to about 120 µM
Chain of Cytochrome P450 1A2 (Homo sapiens) (P05177 whole entry, looked up): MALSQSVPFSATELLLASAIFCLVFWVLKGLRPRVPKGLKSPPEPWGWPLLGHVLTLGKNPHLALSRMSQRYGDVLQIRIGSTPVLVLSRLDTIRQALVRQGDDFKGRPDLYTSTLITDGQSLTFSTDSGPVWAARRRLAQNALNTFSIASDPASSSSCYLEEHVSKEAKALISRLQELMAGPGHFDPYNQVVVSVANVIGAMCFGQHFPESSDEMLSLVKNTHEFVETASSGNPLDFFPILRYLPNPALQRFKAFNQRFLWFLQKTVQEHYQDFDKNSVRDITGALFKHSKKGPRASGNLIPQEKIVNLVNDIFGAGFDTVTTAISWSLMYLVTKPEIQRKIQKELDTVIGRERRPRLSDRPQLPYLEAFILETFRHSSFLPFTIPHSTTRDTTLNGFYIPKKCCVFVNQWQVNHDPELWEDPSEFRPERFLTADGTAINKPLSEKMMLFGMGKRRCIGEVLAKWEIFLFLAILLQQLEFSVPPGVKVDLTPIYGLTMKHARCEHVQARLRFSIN
Summary of the method: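 P450-Glo CYP1A2, 1536-well qHTS: enzyme/proluciferin substrate + cpd (DMSO), 10 min RT; NADPH regen, 1 h RT; detection reagent, 20 min; luminescence, RLU.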

[18] = target: Voltage-gated inwardly rectifying potassium channel KCNH2 (Homo sapiens) (UniProt Q12809); assay: Human Ether-a-go-go-Related Gene (hERG) channel small molecule antagonists: fluorescence cell-based qHTS assay (AID 1671200)
Chain of Voltage-gated inwardly rectifying potassium channel KCNH2 (Homo sapiens) (Q12809 whole entry, looked up): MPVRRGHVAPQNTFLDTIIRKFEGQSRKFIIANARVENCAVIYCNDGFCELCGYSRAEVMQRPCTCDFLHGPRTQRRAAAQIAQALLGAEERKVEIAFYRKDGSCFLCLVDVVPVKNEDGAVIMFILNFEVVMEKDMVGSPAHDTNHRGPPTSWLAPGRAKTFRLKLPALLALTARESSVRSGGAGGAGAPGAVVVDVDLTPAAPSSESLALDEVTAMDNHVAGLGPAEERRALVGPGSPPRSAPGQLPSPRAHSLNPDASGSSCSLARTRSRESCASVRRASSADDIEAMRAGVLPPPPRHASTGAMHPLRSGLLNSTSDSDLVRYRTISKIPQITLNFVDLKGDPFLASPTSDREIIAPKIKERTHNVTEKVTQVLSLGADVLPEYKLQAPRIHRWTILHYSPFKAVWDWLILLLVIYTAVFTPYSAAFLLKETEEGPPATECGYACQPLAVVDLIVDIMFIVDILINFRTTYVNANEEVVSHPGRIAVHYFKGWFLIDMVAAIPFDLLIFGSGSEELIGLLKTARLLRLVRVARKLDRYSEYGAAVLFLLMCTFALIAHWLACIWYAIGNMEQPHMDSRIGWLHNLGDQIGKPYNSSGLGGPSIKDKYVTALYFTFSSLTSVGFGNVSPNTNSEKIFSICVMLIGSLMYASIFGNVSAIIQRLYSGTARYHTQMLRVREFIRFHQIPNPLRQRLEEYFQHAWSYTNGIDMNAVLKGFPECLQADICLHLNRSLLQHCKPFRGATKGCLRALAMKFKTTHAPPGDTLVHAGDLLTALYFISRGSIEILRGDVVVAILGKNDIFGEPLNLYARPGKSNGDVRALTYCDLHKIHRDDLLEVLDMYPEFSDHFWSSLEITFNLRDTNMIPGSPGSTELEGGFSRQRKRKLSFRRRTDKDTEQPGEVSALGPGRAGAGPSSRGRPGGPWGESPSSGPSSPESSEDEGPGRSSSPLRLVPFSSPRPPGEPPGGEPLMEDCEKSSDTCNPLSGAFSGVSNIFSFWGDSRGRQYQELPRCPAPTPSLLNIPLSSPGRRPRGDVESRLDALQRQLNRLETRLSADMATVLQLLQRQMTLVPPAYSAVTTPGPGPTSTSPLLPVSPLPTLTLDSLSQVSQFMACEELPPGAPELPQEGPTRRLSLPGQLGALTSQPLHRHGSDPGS
Summary of the method: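 hERG-U2OS cells plated overnight at 37 C, loaded with FluxOR II dye 1 h at RT in dark; after 10 min, thallium stimulus added. Fluorescence (480/540 nm) read kinetically for 2 min at 1 s intervals.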

[19] = target: Cytochrome P450 3A4 (Homo sapiens) (UniProt P08684); assay: Cytochrome P450 Family 3 Subfamily A Member 4 (CYP3A4) small molecule antagonists: luciferase reporter qHTS assay (AID 1671201)
Chain of Cytochrome P450 3A4 (Homo sapiens) (P08684 whole entry, looked up): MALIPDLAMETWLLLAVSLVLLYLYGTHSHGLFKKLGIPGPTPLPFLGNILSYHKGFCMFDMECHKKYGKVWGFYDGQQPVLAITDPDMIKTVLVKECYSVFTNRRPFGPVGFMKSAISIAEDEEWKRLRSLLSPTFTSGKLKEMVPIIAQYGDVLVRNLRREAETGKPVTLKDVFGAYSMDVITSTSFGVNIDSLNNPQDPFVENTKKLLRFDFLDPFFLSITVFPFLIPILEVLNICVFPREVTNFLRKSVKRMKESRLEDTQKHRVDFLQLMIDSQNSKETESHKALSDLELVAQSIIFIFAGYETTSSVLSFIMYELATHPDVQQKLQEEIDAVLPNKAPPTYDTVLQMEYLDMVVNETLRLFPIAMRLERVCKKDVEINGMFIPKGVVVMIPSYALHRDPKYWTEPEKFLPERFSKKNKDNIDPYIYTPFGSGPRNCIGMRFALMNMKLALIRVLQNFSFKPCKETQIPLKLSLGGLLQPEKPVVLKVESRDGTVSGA
Summary of the method: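 P450-Glo CYP3A4 luminescent assay: compounds preincubated 10 min at room temperature with enzyme and proluciferin substrate, NADPH regeneration added, 1 h room-temperature reaction, stopped with luciferin detection reagent; luminescence read after 20 min. Ketoconazole positive control.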
% is set by controls: 0 for no effect and ±100 for the full control effect.

CN1C[C@@H]2C[C@H]1CN2c1cc2c(cc1F)c(=O)c(C(=O)O)cn2C1CC1
inactive: viability change, negative = cytotoxic [1] 1.45% [at 15.8 µM] | activity change, negative = cytotoxicity [2] 2.12% [at 15.8 µM] | activation [3] 0.101% [at 15.8 µM] | activity, negative = inhibition [4] 1.83% [at 10.5 µM] | activation [5] -1.22% [at 11.8 µM] | activity change, negative = cytotoxicity [6] -0.63% [at 19 µM] | caspase activation [7] -0.0526% [at 19 µM] | activity change, negative = cytotoxicity [8] -0.0368% [at 19 µM] | caspase-3/7 activation [9] -1.08% [at 19 µM] | activity change, negative = cytotoxicity [10] -1.05% [at 19 µM] | activation [11] -18.6% [at 19 µM] | Potency [12] | Potency [13] | activity change, negative = inhibition [14] 4.43% [at 23.6 µM] | activity change, negative = inhibition [15] 35.3% [at 23.6 µM] | activity change, negative = inhibition [16] 8.53% [at 23.6 µM] | activity change, negative = inhibition [17] -8.84% [at 23.6 µM] | activity change, negative = inhibition [18] 0.182% [at 15.8 µM] | activity change, negative = inhibition [19] 4.83% [at 23.6 µM]

Cc1c(C(=O)c2c[nH]n(C)c2=O)ccc(S(C)(=O)=O)c1C1=NOCC1
active: Potency [16] 12.9 µM | Potency [17] 14.5 µM
inactive: outcome [1] | outcome [2] | outcome [3] | outcome [4] | outcome [5] | outcome [6] | outcome [7] | Potency [8] | outcome [9] | outcome [10] | Potency [11] | Potency [14] | Potency [18] | Potency [19]

CCCCOCC(C)O (configuration not stated)
inactive: outcome [1] | outcome [2] | outcome [3] | outcome [4] | outcome [5] | outcome [6] | outcome [7] | Potency [8] | outcome [9] | outcome [10] | Potency [11] | Potency [14] | Potency [15] | Potency [16] | Potency [18] | Potency [19]

Cc1cccc(Cl)c1
inactive: outcome [1] | outcome [2] | outcome [3] | outcome [4] | outcome [5] | outcome [6] | outcome [7] | Potency [8] | outcome [9] | outcome [10] | Potency [11] | Potency [14] | Potency [15] | Potency [16] | Potency [17] | Potency [19]
